# Laboratory results taken from PubChem BioAssay (Tox21).
# A number with no mark means an inactive call. Inconclusive results are not listed. A call without a number means that no potency is given here. The source made the active and inactive calls. Unless noted, calls come from the whole dose curve.
# How the values were obtained:
# [1] = Nuclear factor erythroid 2-related factor 2/antioxidant responsive element (Nrf2/ARE) small molecule agonists: qHTS cell viability counter screen in human keratinocytes (AID 1919968; active = well fitted curve in the direction sought with a large enough effect in the repeat runs; an effect the other way counts as inactive or inconclusive; note: nearly all actives have a fitted effect of over 55% in size)
# In short: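 KeratinoSens cells (HaCaT keratinocytes stably carrying an ARE-luciferase reporter) were seeded at 1,500 cells/well and rested 5 h at 37 C/5% CO2. They were then exposed to compounds in DMSO for 23 h. Viability was read by CellTiter-Fluor fluorescence after 1 h.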
# [2] = Nuclear factor erythroid 2-related factor 2/antioxidant responsive element (Nrf2/ARE) small molecule agonists: luciferase reporter gene qHTS assay in human keratinocytes (AID 1919969); note: nearly all actives have a fitted effect of over 35% in size; note: potency is the fitted concentration of half-maximal effect
# [3] = biological target: Gonadotropin-releasing hormone receptor (Homo sapiens) (UniProt P30968); test: Human gonadotropin-releasing hormone receptor (GnRHR) small molecule agonists, calcium flux assay in GnRHR-HEK293 cells (AID 1920063); note: nearly all actives have a fitted effect of over 35% in size
# Chain of Gonadotropin-releasing hormone receptor (Homo sapiens) (P30968 whole entry, looked up): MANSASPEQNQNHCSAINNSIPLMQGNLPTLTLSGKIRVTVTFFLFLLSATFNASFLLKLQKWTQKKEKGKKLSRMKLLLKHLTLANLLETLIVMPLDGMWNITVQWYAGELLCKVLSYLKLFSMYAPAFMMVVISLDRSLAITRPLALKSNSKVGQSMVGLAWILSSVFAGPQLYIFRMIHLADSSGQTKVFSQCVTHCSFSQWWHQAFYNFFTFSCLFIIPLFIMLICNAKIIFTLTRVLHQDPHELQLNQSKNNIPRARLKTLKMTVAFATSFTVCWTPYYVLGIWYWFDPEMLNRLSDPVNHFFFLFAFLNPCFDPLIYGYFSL
# In short: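 HEK293 cells stably expressing human GnRHR were plated 18 h at 37 °C, loaded with calcium dye 1 h at 37 °C, then given compound in agonist mode; fluorescence (Ex/Em 480/540) read kinetically for 3 min at 1 s intervals.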
# [4] = biological target: KiSS-1 receptor (Homo sapiens) (UniProt Q969F8); test: Human kisspeptin (KISS1R) small molecule agonists, calcium flux assay in KISS1R-HEK293 cells (AID 1920064; active = well fitted curve in the direction sought with a large enough effect in the repeat runs; an effect the other way counts as inactive or inconclusive)
# Chain of KiSS-1 receptor (Homo sapiens) (Q969F8 whole entry, looked up): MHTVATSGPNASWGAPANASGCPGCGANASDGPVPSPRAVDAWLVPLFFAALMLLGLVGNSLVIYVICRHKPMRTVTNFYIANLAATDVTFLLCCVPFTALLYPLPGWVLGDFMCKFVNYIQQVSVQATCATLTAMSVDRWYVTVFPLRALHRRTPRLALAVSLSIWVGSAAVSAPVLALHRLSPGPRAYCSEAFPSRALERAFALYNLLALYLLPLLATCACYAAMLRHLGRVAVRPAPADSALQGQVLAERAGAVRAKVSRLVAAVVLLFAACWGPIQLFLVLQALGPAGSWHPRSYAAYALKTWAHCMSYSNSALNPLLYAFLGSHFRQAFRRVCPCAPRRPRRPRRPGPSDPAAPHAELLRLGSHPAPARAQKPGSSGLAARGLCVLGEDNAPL
# In short: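 HEK293 cells stably expressing human KISS1R were plated 18 h at 37 °C, loaded with calcium dye for 1 h at 37 °C, then given compound by pin tool. Fluorescence (Ex/Em 480/540) was read kinetically for 3 min.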
# [5] = G protein-coupled receptor (GPCR) small molecule agonists, calcium flux assay: HEK293 wild type cell line counter screen (AID 1920065)
# In short: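 Cells were plated and cultured 18 h at 37 C/5% CO2, then loaded with calcium dye for 1 h at 37 C. Compounds in DMSO were pin-transferred in agonist mode, and fluorescence (Ex/Em 480/540) was read kinetically for 3 min at 1 s intervals.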
# [6] = p53 small molecule agonists, cell-based qHTS assay with human liver microsomes (AID 1963577);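 note: p53 response element beta-lactamase reporter cells with liver microsomes plus NADPH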
# In short: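 HLM-supplemented p53RE-bla reporter assay: 16 h compound exposure at 37 C, microsomes and NADPH each 0.5 mg/mL final, read by fluorescence intensity.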
# [7] = p53 small molecule agonists, cell-based qHTS assay with rat liver microsomes (AID 1963578)
# In short: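 Quantitative HTS of the Tox21 10K library: p53RE-bla cells, rat liver microsomes plus NADPH at 0.5 mg/mL final each, 16 h at 37 C, beta-lactamase fluorescence detection.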
# [8] = p53 small molecule agonists, cell-based qHTS assay with human liver microsomes: qHTS cell viability counter screen (AID 1963579); note: nearly all actives have a fitted effect of over 45% in size
# In short: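 Viability of p53RE-bla cells is measured as CellTiter-Glo luminescence following a 16 h, 37 C incubation with compound, liver microsomes from human donors and NADPH.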
# [9] = p53 small molecule agonists, cell-based qHTS assay with rat liver microsomes: qHTS cell viability counter screen (AID 1963580); note: nearly all actives have a fitted effect of over 45% in size
# In short: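 In HCT-116 cells carrying a p53 response element-bla reporter, compounds were metabolically activated in situ by rat liver microsomes with NADPH over 16 h. Cell ATP content then served as the cytotoxicity measure.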
# [10] = p53 small molecule agonists, cell-based qHTS assay: qHTS cell viability counter screen (AID 1963581); note: nearly all actives have a fitted effect of over 45% in size
# In short: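 p53RE-bla HCT-116 cells were exposed to compounds for 16 h at 37 C; after the beta-lactamase FRET read in the same wells, CellTiter-Glo was added and luminescence (intracellular ATP) read after 30 min at room temperature.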
# [11] = p53 small molecule agonists, cell-based qHTS assay (AID 1963582; active = well fitted activation curve with a large enough effect in the signal ratio in the repeat runs, not every such curve was filed as active; the % refers to the signal ratio)
# In short: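 p53RE-bla beta-lactamase reporter cells rested 5 h at 37 C/5% CO2, then received compounds in DMSO by pin transfer and were incubated 16 h at 37 C. LiveBLAzer B/G FRET substrate was loaded for 2 h at room temperature before fluorescence reading.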
# [12] = biological target: 5-hydroxytryptamine receptor 2A (Homo sapiens) (UniProt P28223); test: 5-hydroxytryptamine receptor 2A (HTR2A) small molecule antagonists, cell-based qHTS assay (AID 1963586); note: nearly all actives have a fitted effect of over 45% in size
# Chain of 5-hydroxytryptamine receptor 2A (Homo sapiens) (P28223 whole entry, looked up): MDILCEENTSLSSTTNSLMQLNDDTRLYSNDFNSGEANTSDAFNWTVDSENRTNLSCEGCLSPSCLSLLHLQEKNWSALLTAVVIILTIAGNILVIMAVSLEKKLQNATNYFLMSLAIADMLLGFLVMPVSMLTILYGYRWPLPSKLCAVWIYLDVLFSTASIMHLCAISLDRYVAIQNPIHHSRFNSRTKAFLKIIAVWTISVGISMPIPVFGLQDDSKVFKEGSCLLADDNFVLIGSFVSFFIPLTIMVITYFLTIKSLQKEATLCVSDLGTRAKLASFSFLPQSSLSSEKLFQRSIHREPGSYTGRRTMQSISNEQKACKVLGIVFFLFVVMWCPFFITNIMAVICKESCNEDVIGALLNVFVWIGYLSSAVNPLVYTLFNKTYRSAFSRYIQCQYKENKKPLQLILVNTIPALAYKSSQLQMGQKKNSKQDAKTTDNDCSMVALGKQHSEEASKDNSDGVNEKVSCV
# In short: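 Antagonist-mode intracellular calcium assay: DOI (4 nM) added after 5 min compound pre-incubation at room temperature to dye-loaded HTR2A-CHO cells. Fluorescence followed for 3 min, sampled every second.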
# [13] = biological target: 5-hydroxytryptamine receptor 2A (Homo sapiens) (UniProt P28223); test: 5-hydroxytryptamine receptor 2A (HTR2A) small molecule agonists, cell-based qHTS assay (AID 1963587); note: nearly all actives have a fitted effect of over 30% in size
# In short: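 HTR2A-CHO cells, plated 18 h at 37 C/5% CO2, dye-loaded 1 h at 37 C; compounds in DMSO added by pin tool (agonist mode). Intracellular calcium flux read as kinetic fluorescence on FDSS over 2 min at 1 s intervals.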
# [14] = biological target: Muscarinic acetylcholine receptor M1 (Homo sapiens) (UniProt P11229); test: Cholinergic receptor muscarinic 1 (CHRM1) small molecule antagonists, cell-based qHTS assay (AID 1963588); note: nearly all actives have a fitted effect of over 40% in size; note: potency is the fitted concentration of half-maximal effect
# Chain of Muscarinic acetylcholine receptor M1 (Homo sapiens) (P11229 whole entry, looked up): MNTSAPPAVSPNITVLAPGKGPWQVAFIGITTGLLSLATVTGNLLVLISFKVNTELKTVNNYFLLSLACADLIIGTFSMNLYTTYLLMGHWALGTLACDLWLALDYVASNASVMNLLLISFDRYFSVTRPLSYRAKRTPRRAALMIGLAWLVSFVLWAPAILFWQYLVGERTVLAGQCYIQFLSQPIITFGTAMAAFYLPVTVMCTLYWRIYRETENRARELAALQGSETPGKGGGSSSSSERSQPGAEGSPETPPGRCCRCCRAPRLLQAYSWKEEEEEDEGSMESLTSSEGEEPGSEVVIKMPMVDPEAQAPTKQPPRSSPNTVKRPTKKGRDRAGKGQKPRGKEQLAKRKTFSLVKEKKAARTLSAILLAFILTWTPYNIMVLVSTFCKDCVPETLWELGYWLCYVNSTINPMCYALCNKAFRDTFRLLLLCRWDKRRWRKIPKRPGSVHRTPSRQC
# In short: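 CHRM1-CHO calcium-flux assay, antagonist mode. Cells were seeded 18 h, dye-loaded 1 h at 37 C and given compound for 5 min at RT, then acetylcholine was added at 50nM. FDSS fluorescence was read 3 min; 15 concentrations, three runs.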
# [15] = biological target: Muscarinic acetylcholine receptor M1 (Homo sapiens) (UniProt P11229); test: Cholinergic receptor muscarinic 1 (CHRM1) small molecule agonists, cell-based qHTS assay (AID 1963589); note: nearly all actives have a fitted effect of over 35% in size
# In short: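 CHO cells stably expressing human CHRM1, seeded 18 h at 37 C/5% CO2, dye-loaded 1 h at 37 C, then given compound in agonist mode; intracellular calcium fluorescence read kinetically at 1 s intervals. Fifteen concentrations, three independent runs.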
# [16] = cAMP Responsive Elements (CRE) small molecule agonists, cell-based qHTS assay (AID 1963590)
# In short: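 CRE-bla HEK 293T cells in DMEM with 10% dialyzed FBS, NEAA, pyruvate and 25 mM HEPES were plated 18 h at 37 C/5% CO2, then exposed to compounds in DMSO for 3 h before LiveBLAzer B/G FRET substrate addition.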
# [17] = biological target: Beta-2 adrenergic receptor (Homo sapiens) (UniProt P07550); test: Adrenergic beta2 receptor (ADRB2) small molecule antagonists, cell-based qHTS assay (AID 1963592); note: series mostly up to about 92 µM; nearly all actives have a fitted effect of over 50% in size
# Chain of Beta-2 adrenergic receptor (Homo sapiens) (P07550 whole entry, looked up): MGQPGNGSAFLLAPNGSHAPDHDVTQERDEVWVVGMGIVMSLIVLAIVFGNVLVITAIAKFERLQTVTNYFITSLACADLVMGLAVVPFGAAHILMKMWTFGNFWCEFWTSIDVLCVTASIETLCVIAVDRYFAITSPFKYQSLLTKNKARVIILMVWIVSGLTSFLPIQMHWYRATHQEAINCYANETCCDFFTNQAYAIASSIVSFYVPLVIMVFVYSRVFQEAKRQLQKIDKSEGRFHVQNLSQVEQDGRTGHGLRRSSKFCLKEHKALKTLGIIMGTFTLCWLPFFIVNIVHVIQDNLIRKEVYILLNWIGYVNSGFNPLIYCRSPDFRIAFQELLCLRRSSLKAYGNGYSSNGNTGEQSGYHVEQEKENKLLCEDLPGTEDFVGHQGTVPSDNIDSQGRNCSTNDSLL
# In short: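 Cells (CHO, stable ADRB2 overexpression) incubated 18-20hr at 37C; compounds added from DMSO; agonist mix (1nM isoproterenol, 100uM IBMX, 25uM Ro-20-1724) added; 0.5hr RT; d2-cAMP and anti-cAMP-cryptate added; 1hr RT; 665/615 nm read.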
# [18] = biological target: D(2) dopamine receptor (Homo sapiens) (UniProt P14416); test: Dopamine D2 receptor (DRD2) small molecule agonists, cell-based qHTS assay (AID 1963594); note: nearly all actives have a fitted effect of over 35% in size
# Chain of D(2) dopamine receptor (Homo sapiens) (P14416 whole entry, looked up): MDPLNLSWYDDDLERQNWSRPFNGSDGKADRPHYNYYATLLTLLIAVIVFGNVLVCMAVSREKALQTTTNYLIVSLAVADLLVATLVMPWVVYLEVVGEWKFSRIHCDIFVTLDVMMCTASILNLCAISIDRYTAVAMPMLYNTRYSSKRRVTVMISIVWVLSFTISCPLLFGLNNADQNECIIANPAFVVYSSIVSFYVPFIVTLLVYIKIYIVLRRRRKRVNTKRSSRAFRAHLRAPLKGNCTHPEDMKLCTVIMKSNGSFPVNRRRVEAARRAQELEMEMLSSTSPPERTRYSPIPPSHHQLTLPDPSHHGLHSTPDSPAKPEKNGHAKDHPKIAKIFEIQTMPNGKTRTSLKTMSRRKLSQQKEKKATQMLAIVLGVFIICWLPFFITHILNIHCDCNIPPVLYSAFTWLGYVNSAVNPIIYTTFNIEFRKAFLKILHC
# In short: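 HEK293 cells stably expressing DRD2 were cultured 24 h at 37 C, then given Ro20-1724 (0.1 mM final) and compounds for 10 min at room temperature. NKH477 (200nM) was then added for 30 min. cAMP was read by HTRF.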
# [19] = biological target: D(2) dopamine receptor (Homo sapiens) (UniProt P14416); test: Dopamine D2 receptor (DRD2) small molecule antagonists, cell-based qHTS assay (AID 1963595; active = well fitted inhibition curve with a large enough effect in the signal ratio in the repeat runs, with a control signal flat; the % refers to the signal ratio)
# In short: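 HEK293 cells stably expressing DRD2, preincubated with 0.1 mM Ro20-1724 and compounds 10 min, were stimulated with 200 nM NKH477 plus 12 nM quinpirole for 30 min at room temperature; cAMP measured by HTRF (665/620 nm).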
# [20] = cAMP Responsive Elements (CRE) small molecule antagonists, cell-based qHTS assay (AID 1963591; active = well fitted inhibition curve with a large enough effect in the signal ratio in the repeat runs, not every such curve was filed as active; the % refers to the signal ratio)
# In short: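 CRE-bla HEK293T cells were plated 18 h at 37 °C/5% CO2, pinned with compound in DMSO, then stimulated with NKH477 at 0.25 uM final for 3 h. LiveBLAzer B/G FRET substrate was added and plates incubated 2 h at room temperature.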
SMILES,Potency [1],Potency [2],Potency [3],outcome [4],outcome [5],Potency [6],Potency [7],Potency [8],Potency [9],Potency [10],Potency [11],Potency [12],Potency [13],Potency [14],Potency [15],Potency [16],Potency [17],Potency [18],Potency [19],Potency [20]
CCOC(=O)C(Br)c1ccccc1 (stereo not drawn),inactive,inactive,inactive,inactive,inactive,inactive,inactive,inactive,inactive,inactive,inactive,inactive,inactive,inactive,inactive,inactive,inactive,inactive,inactive,
CCOC(=O)CC#N,inactive,inactive,inactive,inactive,inactive,inactive,inactive,inactive,inactive,inactive,inactive,inactive,inactive,inactive,inactive,,,inactive,inactive,inactive
CCCCCCCCCI,inactive,inactive,inactive,inactive,inactive,inactive,inactive,inactive,inactive,inactive,inactive,inactive,inactive,8.55 µM (active),inactive,,inactive,inactive,inactive,inactive
Cc1cccc(C)c1NC(=O)c1ccccc1C(=O)O,inactive,inactive,inactive,inactive,inactive,inactive,inactive,inactive,inactive,inactive,inactive,inactive,inactive,inactive,inactive,inactive,inactive,,inactive,
Cc1cc(N)c(S(=O)(=O)O)cc1Cl,inactive,inactive,inactive,inactive,inactive,inactive,inactive,inactive,inactive,inactive,inactive,inactive,inactive,inactive,inactive,inactive,inactive,inactive,inactive,
Cc1cc(N)c2cc(NC(=O)Nc3ccc4nc(C)cc(N)c4c3)ccc2n1,inactive,inactive,inactive,inactive,inactive,inactive,inactive,inactive,inactive,inactive,inactive,inactive,inactive,inactive,inactive,inactive,,inactive,,
O=[N+]([O-])c1ccc2[nH]ncc2c1,inactive,inactive,inactive,inactive,inactive,inactive,inactive,inactive,inactive,inactive,inactive,inactive,inactive,inactive,inactive,,inactive,inactive,inactive,inactive
CCCCN(CCCC)C(=O)N(CCCC)CCCC,inactive,61.1 µM (active),inactive,inactive,inactive,inactive,inactive,inactive,inactive,inactive,inactive,inactive,inactive,inactive,inactive,,inactive,inactive,inactive,inactive
